Target: T1, ETV2 (Homo sapiens, UniProt O00321 1-342)
T1 sequence: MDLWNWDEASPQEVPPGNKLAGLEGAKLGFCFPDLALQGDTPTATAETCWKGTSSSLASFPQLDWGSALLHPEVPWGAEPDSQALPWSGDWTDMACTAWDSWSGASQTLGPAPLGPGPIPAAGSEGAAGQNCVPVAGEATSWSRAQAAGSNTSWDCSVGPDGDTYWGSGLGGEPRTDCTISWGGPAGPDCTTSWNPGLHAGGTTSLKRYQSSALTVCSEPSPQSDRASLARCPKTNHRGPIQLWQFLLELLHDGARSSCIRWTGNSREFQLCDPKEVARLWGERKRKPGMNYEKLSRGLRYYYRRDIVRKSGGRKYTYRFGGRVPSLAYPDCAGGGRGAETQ
Assay: DAPPL (digital affinity profiling via proximity ligation, sequencing); 10 mM Tris-HCl pH 7.5, 50 mM NaCl, 1 mM DTT, 4% glycerol, room temperature, 30 min; GST-TFs on glutathione beads, 16-mer random dsDNA library, 0.1% formaldehyde crosslink after washing; high values mean tight binding
Conditions: protein: recombinant; tags: N-terminal GST; dsDNA, one strand shown
In short: (§1)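 Sequencing on an Illumina NextSeq500 followed washing, crosslinking with 0.1% formaldehyde, proximity ligation (BsaI/T4 ligase, 1 h, 37 °C) and PCR amplification of pools that had been incubated for 30 min at room temperature with 200 nmole of a random double-stranded 16-mer DNA library in Tris/NaCl/DTT/glycerol buffer. Each pool held DNA-barcoded human transcription factors, expressed in yeast as GST fusions and captured on glutathione beads, plus a tag-only sample. Binding signal is a hexamer's read frequency for a factor divided by its frequency in the tag-only sample.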

Sequence	binding signal
TCTTCT	1.22 fold enrichment (6-mer frequency, TF over GST control)
AATCCT	1.34 fold enrichment (6-mer frequency, TF over GST control)
CCCCCT	1.17 fold enrichment (6-mer frequency, TF over GST control)
ACATCC	2.61 fold enrichment (6-mer frequency, TF over GST control)
TTTTGT	1.28 fold enrichment (6-mer frequency, TF over GST control)
ACATAA	1.15 fold enrichment (6-mer frequency, TF over GST control)
TTCTCG	1.4 fold enrichment (6-mer frequency, TF over GST control)
AAATCT	1.24 fold enrichment (6-mer frequency, TF over GST control)
TTCTCC	1.39 fold enrichment (6-mer frequency, TF over GST control)
CTTGCG	1.29 fold enrichment (6-mer frequency, TF over GST control)
ACGTTC	1.25 fold enrichment (6-mer frequency, TF over GST control)
AATTAA	1.2 fold enrichment (6-mer frequency, TF over GST control)
GTTCCT	1.65 fold enrichment (6-mer frequency, TF over GST control)
ACTTAT	1.35 fold enrichment (6-mer frequency, TF over GST control)
AATTTA	1.13 fold enrichment (6-mer frequency, TF over GST control)
CACGAT	1.17 fold enrichment (6-mer frequency, TF over GST control)
CTCTCT	1.63 fold enrichment (6-mer frequency, TF over GST control)
GCCTAC	1.16 fold enrichment (6-mer frequency, TF over GST control)
GCCTCG	1.06 fold enrichment (6-mer frequency, TF over GST control)
AACTAG	1.35 fold enrichment (6-mer frequency, TF over GST control)

Target: T2, ELF3 (Homo sapiens, UniProt P78545 1-371)
T2 sequence: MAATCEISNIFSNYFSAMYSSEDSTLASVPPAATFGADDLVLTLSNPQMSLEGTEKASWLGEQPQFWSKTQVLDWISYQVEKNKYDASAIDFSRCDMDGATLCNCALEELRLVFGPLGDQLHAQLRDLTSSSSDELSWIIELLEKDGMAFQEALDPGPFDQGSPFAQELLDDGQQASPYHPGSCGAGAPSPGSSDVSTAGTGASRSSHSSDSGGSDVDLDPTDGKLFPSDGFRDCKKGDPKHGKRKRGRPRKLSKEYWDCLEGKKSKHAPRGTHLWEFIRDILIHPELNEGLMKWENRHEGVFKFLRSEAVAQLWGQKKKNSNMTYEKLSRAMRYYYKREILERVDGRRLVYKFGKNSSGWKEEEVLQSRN
Assay: as above
Conditions: protein: recombinant; tags: N-terminal GST; dsDNA, one strand shown
In short: as §1

Sequence	binding signal
TTTTCC	1.89 fold enrichment (6-mer frequency, TF over GST control)
CGATTA	1 fold enrichment (6-mer frequency, TF over GST control)
TATTTT	1.36 fold enrichment (6-mer frequency, TF over GST control)
TCCTCG	1.53 fold enrichment (6-mer frequency, TF over GST control)
GTTGCT	1.16 fold enrichment (6-mer frequency, TF over GST control)
TCCGCC	1.6 fold enrichment (6-mer frequency, TF over GST control)
TCTCTG	1.37 fold enrichment (6-mer frequency, TF over GST control)
TTTAAC	1.15 fold enrichment (6-mer frequency, TF over GST control)
ATTGCA	1.13 fold enrichment (6-mer frequency, TF over GST control)
ACGTCT	1 fold enrichment (6-mer frequency, TF over GST control)
TCTACT	1.38 fold enrichment (6-mer frequency, TF over GST control)
TCATCC	1.49 fold enrichment (6-mer frequency, TF over GST control)
TATCGA	1.55 fold enrichment (6-mer frequency, TF over GST control)
CTACTC	1.32 fold enrichment (6-mer frequency, TF over GST control)
AATTAC	1.36 fold enrichment (6-mer frequency, TF over GST control)
TCTGGC	1.03 fold enrichment (6-mer frequency, TF over GST control)
CCCGAC	1.53 fold enrichment (6-mer frequency, TF over GST control)
CAAGAT	1.06 fold enrichment (6-mer frequency, TF over GST control)
TTAGCA	1.3 fold enrichment (6-mer frequency, TF over GST control)
CATTTG	1.49 fold enrichment (6-mer frequency, TF over GST control)

Sequence	binding signal
TCTTCT	1.31 fold enrichment (6-mer frequency, TF over GST control)
AATCCT	1.25 fold enrichment (6-mer frequency, TF over GST control)
CCCCCT	1.39 fold enrichment (6-mer frequency, TF over GST control)
ACATCC	2.38 fold enrichment (6-mer frequency, TF over GST control)
TTTTGT	1.43 fold enrichment (6-mer frequency, TF over GST control)
ACATAA	1.17 fold enrichment (6-mer frequency, TF over GST control)
TTCTCG	1.57 fold enrichment (6-mer frequency, TF over GST control)
AAATCT	1.25 fold enrichment (6-mer frequency, TF over GST control)
TTCTCC	1.4 fold enrichment (6-mer frequency, TF over GST control)
CTTGCG	1.46 fold enrichment (6-mer frequency, TF over GST control)
ACGTTC	1.25 fold enrichment (6-mer frequency, TF over GST control)
AATTAA	1.24 fold enrichment (6-mer frequency, TF over GST control)
GTTCCT	1.6 fold enrichment (6-mer frequency, TF over GST control)
ACTTAT	1.27 fold enrichment (6-mer frequency, TF over GST control)
AATTTA	1.36 fold enrichment (6-mer frequency, TF over GST control)
CACGAT	1.36 fold enrichment (6-mer frequency, TF over GST control)
CTCTCT	1.58 fold enrichment (6-mer frequency, TF over GST control)
GCCTAC	1.1 fold enrichment (6-mer frequency, TF over GST control)
GCCTCG	1.33 fold enrichment (6-mer frequency, TF over GST control)
AACTAG	1.1 fold enrichment (6-mer frequency, TF over GST control)

Target: CRX (Homo sapiens, UniProt O43186 1-299)
Assay: as above
Conditions: protein: recombinant; tags: N-terminal GST; dsDNA, one strand shown
In short: as §1

Chain of CRX (O43186 whole entry): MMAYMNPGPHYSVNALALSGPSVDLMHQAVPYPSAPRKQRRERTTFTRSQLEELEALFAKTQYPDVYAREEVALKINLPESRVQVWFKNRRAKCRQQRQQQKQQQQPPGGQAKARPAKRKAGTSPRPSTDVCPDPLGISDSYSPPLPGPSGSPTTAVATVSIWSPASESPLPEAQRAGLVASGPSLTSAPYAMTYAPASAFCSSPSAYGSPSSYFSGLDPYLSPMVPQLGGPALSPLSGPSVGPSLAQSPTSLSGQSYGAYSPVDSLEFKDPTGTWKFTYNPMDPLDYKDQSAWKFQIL

Sequence	binding signal
TTTTCC	1.44 fold enrichment (6-mer frequency, TF over GST control)
CGATTA	3.25 fold enrichment (6-mer frequency, TF over GST control)
TATTTT	1.77 fold enrichment (6-mer frequency, TF over GST control)
TCCTCG	1.37 fold enrichment (6-mer frequency, TF over GST control)
GTTGCT	1.06 fold enrichment (6-mer frequency, TF over GST control)
TCCGCC	1.05 fold enrichment (6-mer frequency, TF over GST control)
TCTCTG	1.49 fold enrichment (6-mer frequency, TF over GST control)
TTTAAC	1.74 fold enrichment (6-mer frequency, TF over GST control)
ATTGCA	1.11 fold enrichment (6-mer frequency, TF over GST control)
ACGTCT	1.09 fold enrichment (6-mer frequency, TF over GST control)
TCTACT	1.45 fold enrichment (6-mer frequency, TF over GST control)
TCATCC	1.65 fold enrichment (6-mer frequency, TF over GST control)
TATCGA	1.59 fold enrichment (6-mer frequency, TF over GST control)
CTACTC	1.28 fold enrichment (6-mer frequency, TF over GST control)
AATTAC	1.74 fold enrichment (6-mer frequency, TF over GST control)
TCTGGC	1.31 fold enrichment (6-mer frequency, TF over GST control)
CCCGAC	1.06 fold enrichment (6-mer frequency, TF over GST control)
CAAGAT	1.23 fold enrichment (6-mer frequency, TF over GST control)
TTAGCA	2.38 fold enrichment (6-mer frequency, TF over GST control)
CATTTG	1.07 fold enrichment (6-mer frequency, TF over GST control)

Sequence	binding signal
TCTTCT	1.59 fold enrichment (6-mer frequency, TF over GST control)
AATCCT	3.32 fold enrichment (6-mer frequency, TF over GST control)
CCCCCT	1.07 fold enrichment (6-mer frequency, TF over GST control)
ACATCC	1.05 fold enrichment (6-mer frequency, TF over GST control)
TTTTGT	1.42 fold enrichment (6-mer frequency, TF over GST control)
ACATAA	1.34 fold enrichment (6-mer frequency, TF over GST control)
TTCTCG	2.17 fold enrichment (6-mer frequency, TF over GST control)
AAATCT	2.03 fold enrichment (6-mer frequency, TF over GST control)
TTCTCC	1.51 fold enrichment (6-mer frequency, TF over GST control)
CTTGCG	1.13 fold enrichment (6-mer frequency, TF over GST control)
ACGTTC	1.28 fold enrichment (6-mer frequency, TF over GST control)
AATTAA	2.5 fold enrichment (6-mer frequency, TF over GST control)
GTTCCT	1.07 fold enrichment (6-mer frequency, TF over GST control)
ACTTAT	2.2 fold enrichment (6-mer frequency, TF over GST control)
AATTTA	1.59 fold enrichment (6-mer frequency, TF over GST control)
CACGAT	1.39 fold enrichment (6-mer frequency, TF over GST control)
CTCTCT	1.5 fold enrichment (6-mer frequency, TF over GST control)
GCCTAC	1.12 fold enrichment (6-mer frequency, TF over GST control)
GCCTCG	1.08 fold enrichment (6-mer frequency, TF over GST control)
AACTAG	1.11 fold enrichment (6-mer frequency, TF over GST control)

Source: article PMC7862700, “An all-to-all approach to the identification of sequence-specific readers for epigenetic DNA modifications on cytosine”
